We go through 31 compounds from PubChem BioAssay (EPA / NIEHS).

Results filed as inconclusive are left out. The source made the active and inactive calls. How the source made its calls: active means hit-call score of the fitted dose curve at least 0.9, where 1 is the maximum; inconclusive means response in the unintended direction; inactive means score below 0.9.

As usually defined, the AC50 is the concentration giving half of the maximal activity seen.

Sequence of human Peroxisome Proliferator-activated Receptor alpha (PPARa), PPARA (gene 5465) (Q07869 whole entry, looked up): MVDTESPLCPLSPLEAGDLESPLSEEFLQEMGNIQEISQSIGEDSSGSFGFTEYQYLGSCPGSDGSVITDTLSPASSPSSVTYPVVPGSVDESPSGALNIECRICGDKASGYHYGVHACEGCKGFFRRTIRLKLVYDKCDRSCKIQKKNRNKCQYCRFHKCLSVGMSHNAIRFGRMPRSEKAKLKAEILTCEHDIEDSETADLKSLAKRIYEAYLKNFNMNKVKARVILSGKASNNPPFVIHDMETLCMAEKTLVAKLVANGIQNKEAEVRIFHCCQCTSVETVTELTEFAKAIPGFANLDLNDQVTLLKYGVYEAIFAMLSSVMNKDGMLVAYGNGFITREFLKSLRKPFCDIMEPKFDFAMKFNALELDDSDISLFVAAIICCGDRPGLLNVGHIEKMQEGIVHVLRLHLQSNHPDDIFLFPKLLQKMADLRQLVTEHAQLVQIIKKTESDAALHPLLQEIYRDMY
Sequence of Androgen Receptor/SRC-1 Co-activator, AR (gene 367) (P10275 whole entry, looked up, the tested form may be a part): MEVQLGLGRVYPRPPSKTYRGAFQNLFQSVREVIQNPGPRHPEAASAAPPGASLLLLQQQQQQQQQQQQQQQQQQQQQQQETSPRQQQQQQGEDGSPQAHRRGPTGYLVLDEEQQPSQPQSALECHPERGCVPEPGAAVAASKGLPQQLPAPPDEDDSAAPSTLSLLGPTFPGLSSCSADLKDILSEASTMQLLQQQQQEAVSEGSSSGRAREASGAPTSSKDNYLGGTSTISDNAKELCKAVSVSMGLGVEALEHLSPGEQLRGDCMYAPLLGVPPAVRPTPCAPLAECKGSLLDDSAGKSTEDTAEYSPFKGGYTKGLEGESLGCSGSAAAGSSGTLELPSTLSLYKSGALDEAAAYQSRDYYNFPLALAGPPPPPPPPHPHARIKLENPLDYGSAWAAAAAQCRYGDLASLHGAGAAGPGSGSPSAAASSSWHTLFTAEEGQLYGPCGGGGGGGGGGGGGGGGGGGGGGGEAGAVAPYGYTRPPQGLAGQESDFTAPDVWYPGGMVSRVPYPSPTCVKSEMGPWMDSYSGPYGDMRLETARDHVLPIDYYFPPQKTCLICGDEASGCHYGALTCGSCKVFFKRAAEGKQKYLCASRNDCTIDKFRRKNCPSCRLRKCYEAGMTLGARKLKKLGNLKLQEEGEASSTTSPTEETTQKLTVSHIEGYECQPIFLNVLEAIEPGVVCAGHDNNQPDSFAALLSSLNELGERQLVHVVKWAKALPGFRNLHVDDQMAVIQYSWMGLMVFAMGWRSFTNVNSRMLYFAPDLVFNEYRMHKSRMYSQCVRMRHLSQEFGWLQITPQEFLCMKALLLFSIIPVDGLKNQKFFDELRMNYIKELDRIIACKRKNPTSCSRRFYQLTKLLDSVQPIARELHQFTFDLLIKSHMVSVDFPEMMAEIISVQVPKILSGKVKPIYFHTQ
Sequence of Estrogen receptor beta (Homo sapiens) (Q92731 whole entry, looked up, the tested form may be a part): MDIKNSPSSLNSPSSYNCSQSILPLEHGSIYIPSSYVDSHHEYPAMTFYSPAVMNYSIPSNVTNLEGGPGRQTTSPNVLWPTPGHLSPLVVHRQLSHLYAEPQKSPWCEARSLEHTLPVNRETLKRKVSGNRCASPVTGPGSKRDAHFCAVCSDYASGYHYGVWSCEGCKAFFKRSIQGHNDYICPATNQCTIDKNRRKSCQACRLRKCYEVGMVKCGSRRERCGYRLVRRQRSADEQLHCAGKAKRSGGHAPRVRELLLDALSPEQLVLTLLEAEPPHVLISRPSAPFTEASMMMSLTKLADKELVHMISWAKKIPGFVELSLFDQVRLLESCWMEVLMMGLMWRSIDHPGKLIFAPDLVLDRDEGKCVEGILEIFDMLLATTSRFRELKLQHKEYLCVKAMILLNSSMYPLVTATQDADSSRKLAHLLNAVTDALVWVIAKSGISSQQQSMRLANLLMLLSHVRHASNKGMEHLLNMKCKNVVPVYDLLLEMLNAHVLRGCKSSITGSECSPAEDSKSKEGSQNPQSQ
Sequence of Estrogen receptor (Homo sapiens) (P03372 whole entry, looked up, the tested form may be a part): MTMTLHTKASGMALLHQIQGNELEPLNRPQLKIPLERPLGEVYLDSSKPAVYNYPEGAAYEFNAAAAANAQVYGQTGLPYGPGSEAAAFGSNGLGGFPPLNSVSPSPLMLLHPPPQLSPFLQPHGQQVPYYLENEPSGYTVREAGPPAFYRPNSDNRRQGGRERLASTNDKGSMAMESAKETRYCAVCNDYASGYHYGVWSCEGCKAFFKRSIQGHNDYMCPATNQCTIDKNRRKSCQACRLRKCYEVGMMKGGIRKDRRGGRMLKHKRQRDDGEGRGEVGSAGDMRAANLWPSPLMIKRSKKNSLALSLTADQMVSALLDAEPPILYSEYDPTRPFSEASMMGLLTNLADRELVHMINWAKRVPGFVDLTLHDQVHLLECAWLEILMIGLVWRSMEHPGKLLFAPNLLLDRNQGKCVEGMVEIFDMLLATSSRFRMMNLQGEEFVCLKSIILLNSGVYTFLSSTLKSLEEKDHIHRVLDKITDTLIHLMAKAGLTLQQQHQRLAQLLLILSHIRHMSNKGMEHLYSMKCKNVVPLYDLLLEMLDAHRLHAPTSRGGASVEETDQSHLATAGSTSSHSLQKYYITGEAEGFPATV

One test has as its target Estrogen receptor (Homo sapiens) (UniProt P03372). The experiment in a line: OT_ER_ERaERa_1440: Odyssey Thera (OT) 24-hour HEK293T Protein-Complementation Assay for Estrogen Receptor-alpha/-alpha Homodimer (AID 2283349).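 Further: hits raise fluorescence above DMSO for agonists and antagonists alike.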 As to the method: (§1) OT_ER_ERaERa_1440 is a cell-based assay that uses HEK293T, a human kidney cell line, with measurements taken at 24 hours after chemical dosing in a 384-well plate.OT_ER_ERaERa_1440 is one of one assay component(s) measured or calculated from the OT_ER_ERaERa_1440 assay. It is designed to make measurements of protein fragment complementation, a form of binding reporter, as detected with fluorescence intensity signals by Protein-fragment Complementation technology.Data from the assay component OT_ER_ERaERa_1440 was analyzed into 1 assay endpoint. This assay endpoint, OT_ER_ERaERa_1440, was analyzed in the positive analysis fitting direction relative to DMSO as the negative control and baseline of activity. Using a type of binding reporter, measures of receptor for gain-of-signal activity can be used to understand the binding at the pathway-level as they relate to the gene ESR1. Furthermore, this assay endpoint can be referred to as a primary readout, because the performed assay has only produced 1 assay endpoint. To generalize the intended target to other relatable targets, this assay endpoint is annotated to the nuclear receptor intended target family, where the subfamily is steroidal.
(§2) Protein-fragment complementation assay, or PCA, is a method for the identification and quantification of protein-protein interactions. In the PCA, the proteins of interest ("bait" and "prey") are each covalently linked to fragments of a third protein (e.g. DHFR, which acts as a "reporter"). Interaction between the bait and the prey proteins brings the fragments of the reporter protein in close proximity to allow them to form a functional reporter protein whose activity can be measured. The OT ER alpha / ER alpha assay is a homodimer PCA of the ligand binding domain (amino acids 310-547) of human ER alpha stably expressed in HEK293T cells. […] Fluorescent signal in the basal state of the assay is very low and is primarily punctuate and cytoplasmic. Modulation of this assay is quantified as an increase in mean fluorescence intensity in the nucleus (for agonists) or in the nucleus and cytoplasm (antagonists) relative to vehicle controls, and can be quantified on a high content imaging device or a laser scanning cytometer. The latter instrument is favored for this assay because of the rapid mode of data acquisition, the ability to acquire data from the entire cell population in a well (as opposed to a fraction of the well on the high content devices) and the larger dynamic range typically achieved with this instrument. To assess sensitivity of the ER alpha/ER alpha LBD assay to ligand, cells were treated with the ER agonist 17 beta-estradiol (E2) in 10-point concentration- response format for 24 hours and monitored response on a laser scanning plate cytometer (Acumen eX3; TTP Lab Tech).
Take `CC(C)NCC(O)COc1ccc(CC(N)=O)cc1` (centres undefined): the compound was called inactive.

`OCC(O)c1ccccc1` (centres undefined): the compound was classed as inactive.

In the case of `CC(C)CCCCCCc1ccc(OCCOCCO)cc1`, the compound was classed as inactive.

A further test has the same target. As to the kind of experiment: OT_ER_ERaERa_0480: Odyssey Thera (OT) 8-hour HEK293T Protein-Complementation Assay for Estrogen Receptor-alpha/-alpha Homodimer (AID 2283351).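 Further: rise in fluorescence from reassembled reporter fragments on ERα LBD homodimer in nucleus or whole cell.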 As to the method: as §1, with “OT_ER_ERaERa_0480” for “OT_ER_ERaERa_1440”, “8” for “24”, “plate.OT_ER_ERaERa_0480” for “plate.OT_ER_ERaERa_1440”, “OT_ER_ERaERa_0480,” for “OT_ER_ERaERa_1440,”
as §2, with “8” for “24”
`CC(C)NCC(O)COc1ccc(CC(N)=O)cc1` (centres undefined): the result was inactive.

In the case of `OCC(O)c1ccccc1` (centres undefined), the compound was classed as inactive.

In the case of `CC(C)CCCCCCc1ccc(OCCOCCO)cc1`, the compound was classed as inactive.

In the next test the target is Androgen Receptor/SRC-1 Co-activator, AR (gene 367) (UniProt P10275). As to the kind of experiment: OT_AR_ARSRC1_0960: Odyssey Thera (OT) 16-hour HEK293T Protein-Complementation Assay for Androgen Receptor/SRC-1 Co-activator (AID 2283353).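 Further: actives raise the signal above DMSO so potency reflects increased AR and SRC-1 complex.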 The method in brief:
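Sixteen-hour cell assay: Venus halves fused to AR and SRC-1 in HEK293T report binding. Images at 488/635 nm give an N/C ratio in the 488 nm channel over ≥400 cells, analysed as signal increase over DMSO.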
For the compound `CC(=O)O[C@@H]1CC2CCC1(C)C2(C)C` (some centres undefined), the outcome was inactive.

Turning to `C[C@H]1O[C@@H](O[C@H]2[C@@H](O)C[C@H](O[C@H]3[C@@H](O)C[C@H](O[C@H]4CC[C@@]5(C)[C@H](CC[C@@H]6[C@@H]5C[C@@H](O)[C@]5(C)[C@@H](C7=CC(=O)OC7)CC[C@]65O)C4)O[C@@H]3C)O[C@@H]2C)C[C@H](O)[C@@H]1O`, the AC50 is 0.118 µM (active).

Consider `CCc1ccc(O)cc1`, for which the call was inactive.

As for `CCc1cc(Cc2cc(CC)cc(C(C)(C)C)c2O)c(O)c(C(C)(C)C)c1`, the AC50 was 10.7 µM (active).

In the case of `CCCCCCCCCCCCCC(=O)OCC(O)CO` (centres undefined), the result was inactive.

Turning to `CC1CCC(C(C)C)C(O)C1` (centres undefined), the result was inactive.

With `CCCCC1CCC(O)CC1` (centres undefined), the outcome was inactive.

`CC(C)CCCCCCc1ccc(OCCOCCO)cc1`: the result was inactive.

A further test has as its target Estrogen receptor beta (Homo sapiens) (UniProt Q92731). The experiment in a line: OT_ER_ERbERb_0480: Odyssey Thera (OT) 8-hour HEK293T Protein-Complementation Assay for Estrogen Receptor-beta/-beta Homodimer (AID 2283357).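 Further: active means signal gain over DMSO baseline.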 Summed up: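 ER-beta LBD homodimer PCA stably expressed in HEK293T; 8 h compound exposure, then formaldehyde fixation and Draq5 staining. Gain in nuclear/cytoplasmic fluorescence intensity versus DMSO vehicle, read on laser scanning cytometer.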
Take `O=C1NC2NC(=O)NC2N1` (centres undefined): the AC50 was 22.1 µM (active).

For `CC(C)Nc1nc(N)nc(Cl)n1`, the outcome was inactive.

Take `CCCCCCC(=O)c1ccccc1`: the compound was called inactive.

`COc1ccccc1N=Nc1c(S(=O)(=O)O)cc2cc(S(=O)(=O)O)cc(NC(C)=O)c2c1O`: the result was inactive.

Consider `C=C(C)[C@@H]1CC=C(C)C(=O)C1`, for which the call was inactive.

With `CN1C(=O)c2ccccc2C1=O`, the result was inactive.

Turning to `CC(CN=Cc1ccccc1O)N=Cc1ccccc1O` (centres undefined), the result was inactive.

As to `CCCCCCCCCCCCCC(=O)OCC(O)CO` (centres undefined), the result was inactive.

`CC1CCC(C(C)C)C(O)C1` (centres undefined): the compound was classed as inactive.

On to `C[Si](C)(C)O[Si](C)(C)C`, for which the result was inactive.

Regarding `CCCCCC(C=O)=Cc1ccccc1`, the compound was classed as inactive.

For `OCC#CCO`, the result was inactive.

In the case of `CC(C)CCCCCCc1ccc(OCCOCCO)cc1`, the AC50 is 38.6 µM (active).

Take `O=C(c1ccccc1)C(O)c1ccccc1` (centres undefined): the result was inactive.

The target in another test is human Peroxisome Proliferator-activated Receptor alpha (PPARa), PPARA (gene 5465) (UniProt Q07869). The experiment in a line: NVS_NR_hPPARa: NovaScreen (NVS) Nuclear Receptor Binding Assay for human Peroxisome Proliferator-activated Receptor alpha (PPARa) (AID 2283359).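 Further: activity means loss of TR-FRET signal versus DMSO baseline.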 The method in brief:
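Loss of TR-FRET binding signal relative to DMSO was measured 1 h after chemical addition to extracted receptor protein. Chemicals were first tested in duplicate at 25 uM, and actives were followed up in concentration series.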
For `O=P(O)(O)O`, the compound was called inactive.

For `CC(C)CCCCCCCCCCCCCCC(=O)O`, the compound was classed as inactive.

As to `CCCCCC(C=O)=Cc1ccccc1`, the compound was called inactive.

Take `CCCCCCCC/C=C\CCCCCCCC(=O)OCC`: the result was inactive.

As for `Clc1ccc(C(c2ccccc2Cl)C(Cl)Cl)cc1` (centres undefined), the compound was called inactive.

The target in the next test is PGR (gene 5241) (UniProt P06401). As to the kind of experiment: NVS_NR_hPR: NovaScreen (NVS) Nuclear Receptor Binding Assay for human Progestron Receptor (PR) (AID 2283360).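 Further: active means loss of bound radioligand signal versus DMSO baseline.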 The method in brief: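 T47D lysate; tritiated or iodinated radioligand; scintillation count at 18 h. DMSO = negative control/baseline. Primary: 25 uM, duplicate. Secondary: concentration series for actives.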
Sequence of PGR (gene 5241) (P06401 whole entry, looked up): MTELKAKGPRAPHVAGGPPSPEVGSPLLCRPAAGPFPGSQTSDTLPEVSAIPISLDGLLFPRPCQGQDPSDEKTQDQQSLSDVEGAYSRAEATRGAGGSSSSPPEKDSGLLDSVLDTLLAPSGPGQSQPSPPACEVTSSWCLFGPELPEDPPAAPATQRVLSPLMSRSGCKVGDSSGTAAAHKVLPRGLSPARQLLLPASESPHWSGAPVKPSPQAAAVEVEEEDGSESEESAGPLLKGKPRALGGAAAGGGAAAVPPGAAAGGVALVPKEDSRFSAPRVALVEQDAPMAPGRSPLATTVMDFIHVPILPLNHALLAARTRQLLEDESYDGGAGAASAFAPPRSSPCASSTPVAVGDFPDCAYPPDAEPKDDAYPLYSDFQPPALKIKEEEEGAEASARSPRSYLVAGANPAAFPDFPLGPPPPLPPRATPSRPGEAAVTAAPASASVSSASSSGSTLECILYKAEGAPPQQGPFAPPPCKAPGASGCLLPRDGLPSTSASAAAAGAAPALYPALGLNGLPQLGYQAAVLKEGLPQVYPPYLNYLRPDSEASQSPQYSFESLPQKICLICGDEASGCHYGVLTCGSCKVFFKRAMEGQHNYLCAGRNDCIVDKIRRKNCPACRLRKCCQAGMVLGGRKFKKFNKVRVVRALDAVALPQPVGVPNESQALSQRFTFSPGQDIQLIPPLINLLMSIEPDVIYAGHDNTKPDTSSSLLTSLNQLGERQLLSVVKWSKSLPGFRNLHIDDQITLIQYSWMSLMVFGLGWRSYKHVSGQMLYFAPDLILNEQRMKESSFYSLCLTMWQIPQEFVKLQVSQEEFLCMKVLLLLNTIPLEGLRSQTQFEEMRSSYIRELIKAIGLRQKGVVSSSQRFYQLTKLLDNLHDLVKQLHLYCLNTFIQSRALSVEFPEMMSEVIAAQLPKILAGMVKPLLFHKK
As to `C=C(C)C(=O)OCCOCCOCCOC(=O)C(=C)C`, the compound was classed as inactive.

For `CCC(C)c1cc([N+](=O)[O-])cc([N+](=O)[O-])c1OC(=O)OC(C)C` (centres undefined), the compound was called inactive.

On to `ClC(c1ccccc1)(c1ccccc1)c1ccccc1`, for which the result was inactive.

The target of a further test is Retinoic acid receptor alpha (Homo sapiens) (UniProt P10276). The experiment in a line: NVS_NR_hRARa_Agonist: NovaScreen (NVS) Nuclear Receptor Binding Assay for human Retinoic Acid Alpha Receptor Agonism (RAR) (AID 2283361). Here is the method: NVS_NR_hRARa_Agonist is a biochemical, single-readout assay that uses extracted gene-proteins in a cell-free assay. Measurements were taken 2 hours after chemical dosing in a 384-well plate.NVS_NR_hRARa_Agonist is one of one assay component(s) measured or calculated from the NVS_NR_hRARa_Agonist assay. It is designed to make measurements of fluorescent resonance energy transfer, a form of binding reporter, as detected with fluorescent resonance energy transfer signals by Time-Resolved Fluorescence Resonance Energy Transfer (TR-FRET) technology.Data from the assay component NVS_NR_hRARa_Agonist was analyzed into 1 assay endpoint. This assay endpoint, NVS_NR_hRARa_Agonist, was analyzed in the positive analysis fitting direction relative to DMSO as the negative control and baseline of activity. Using a type of binding reporter, gain-of-signal activity can be used to understand changes in the binding as they relate to the gene RARA. Furthermore, this assay endpoint can be referred to as a primary readout, because the performed assay has only produced 1 assay endpoint. To generalize the intended target to other relatable targets, this assay endpoint is annotated to the nuclear receptor intended target family, where the subfamily is non-steroidal.
Sequence of Retinoic acid receptor alpha (Homo sapiens) (P10276 whole entry, looked up): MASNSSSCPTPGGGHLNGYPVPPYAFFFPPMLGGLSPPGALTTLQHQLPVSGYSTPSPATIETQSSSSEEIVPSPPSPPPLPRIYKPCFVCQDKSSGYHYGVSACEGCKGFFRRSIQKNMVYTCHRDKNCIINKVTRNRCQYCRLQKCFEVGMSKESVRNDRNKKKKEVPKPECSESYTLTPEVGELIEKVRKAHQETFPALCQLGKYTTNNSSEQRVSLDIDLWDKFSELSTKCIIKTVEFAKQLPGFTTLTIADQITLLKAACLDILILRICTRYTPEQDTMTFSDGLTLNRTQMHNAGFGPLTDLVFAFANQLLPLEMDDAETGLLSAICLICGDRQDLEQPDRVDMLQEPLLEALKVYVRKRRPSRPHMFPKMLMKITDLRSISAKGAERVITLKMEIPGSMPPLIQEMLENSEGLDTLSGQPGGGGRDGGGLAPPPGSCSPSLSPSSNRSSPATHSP
Binding assays used specific radioligands (tritiated, iodinated) with non-radioactive competitive displacement ligands in agonist or antagonist protocols (as indicated) and various reference compounds and inhibitors to titrate specific binding to receptors and transporters. Most enzyme assays (CYPs, kinases, phosphatases, proteases, HDACs) used recombinant protein and specific substrates (fluorescence mostly, some colorimetric and radioactive) and inhibitors, followed by a biochemical separation of substrate and product. All assays for the biochemical HTS were initially run in duplicate at a single concentration (10 uM for CYP450 assays and 25 uM for all others). […] Each assay was run with positive and negative controls, and concurrent controls on every plate. The follow-up (secondary) screen tested active chemical-pairs in concentration series, as well as a few additional assays not tested in the primary screen, some selected negative inactives, and several cases re-run in the concentration series for confirmatory purposes.
As for `[O-]n1ccccc1=S.[O-]n1ccccc1=S.[Zn+2]`, the compound was called inactive.

In the case of `O=C(CC(=O)c1ccccc1)c1ccccc1`, the outcome was inactive.

For `Cc1cc(S(=O)(=O)O)ccc1N=Nc1c(O)ccc2ccccc12`, the AC50 was 23.5 µM (active).
